Compound activity deposited in PubChem BioAssay by several laboratories.
CD11b adhes inh – blocks human CD11b/CD18 adhesion to fibrinogen | P05107+P11215 | inhibition, % at 10 µM | 93,000 compounds, 0.54% hits | K562 CD11b/CD18 adhesion to fibrinogen, ATPlite luminescence; Mn2+ added to activate the integrin;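 active = primary inhibition of 50% or more at 10 µM, then 40% or more on retest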
Target sequence (P05107 whole entry, looked up, other chains not shown): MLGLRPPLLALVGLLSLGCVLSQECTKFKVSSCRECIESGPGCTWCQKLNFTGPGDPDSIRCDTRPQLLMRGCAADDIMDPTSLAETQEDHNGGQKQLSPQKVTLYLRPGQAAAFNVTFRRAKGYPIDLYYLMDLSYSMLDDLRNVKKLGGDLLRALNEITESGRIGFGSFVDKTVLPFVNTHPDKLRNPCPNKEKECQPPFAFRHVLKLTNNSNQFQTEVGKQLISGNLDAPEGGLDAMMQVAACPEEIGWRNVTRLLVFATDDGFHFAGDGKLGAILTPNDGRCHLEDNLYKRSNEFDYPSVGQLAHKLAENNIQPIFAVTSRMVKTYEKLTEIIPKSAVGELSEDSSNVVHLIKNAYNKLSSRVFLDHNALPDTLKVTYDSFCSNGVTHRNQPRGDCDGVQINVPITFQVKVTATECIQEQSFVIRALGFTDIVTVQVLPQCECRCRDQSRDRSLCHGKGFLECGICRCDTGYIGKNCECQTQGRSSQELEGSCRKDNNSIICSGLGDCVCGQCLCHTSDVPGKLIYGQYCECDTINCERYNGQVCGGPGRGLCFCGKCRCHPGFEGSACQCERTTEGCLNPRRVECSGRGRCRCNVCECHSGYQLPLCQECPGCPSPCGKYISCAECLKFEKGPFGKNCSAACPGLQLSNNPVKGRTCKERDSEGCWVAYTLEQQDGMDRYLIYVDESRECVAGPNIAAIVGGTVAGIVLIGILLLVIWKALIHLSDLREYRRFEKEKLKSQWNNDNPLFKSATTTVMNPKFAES
CD11b adhes enh – CD11b/CD18-fibrinogen binding enhancement; P05107+P11215; K562 CD11b/CD18 adhesion to fibrinogen, ATPlite luminescence; activation, % at 10 µM; 93,000 compounds, 0.07% hits; AID 1499;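 active = 10 µM primary screen giving 50% or more activity, confirmed by 40% or more on retest at that dose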
PTK2B oligo ant – antagonists of human Pyk2 oligomerization | Q14289 | Q293 cells, Pyk2 FERM NanoBiT luminescence; active compounds read low | z-score (the deposit names both 25 µM and 10 µM) | 99,000 compounds, 0.83% hits;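 active = Z-score of -3 or lower, scaled per plate to the spread of control and sample wells; inactive = z-score above -3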;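 note: negative z-score means lost luminescence so less FERM oligomerization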
E coli RNAP – blocks E. coli RNA polymerase transcription; P0A8V2; fluorescence transcription assay; inhibition, %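 (tested at 10 µM)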; 62,000 compounds, 0.2% hits; in the data active = inhibition above about 20%;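 note: 0% = enzyme without compound and 100% = no enzyme blank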
Cav3 T inh – human Cav3.2 channel inhibition, primary screen. B-score at 10 µM. 100,000 compounds, 4% hits. Cav3.2-expressing cells, Fluo-4 calcium fluorescence FDSS; active compounds read low;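 active = single-dose well whose peak fluorescence ratio is a statistical outlier from its plate by either plate-standardised score or position-corrected B-score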
Numbers without * were called inactive; . = not tested or not shown. An excerpt weighted towards active compounds, which were near 4.2% of everything screened.

SMILES | CD11b adhes inh | CD11b adhes enh | PTK2B oligo ant | E coli RNAP | Cav3 T inh
Fc1ccccc1OCCSc1nnnn1-c1ccccc1 | -2 | 1 | -2.6 | 8 | -3.1
CCCc1nnc(NC(=O)C(CC)OC(=O)c2cc(C)nc3ccccc23)s1 (configuration not stated) | . | . | -2 | . | -4.3*
Cc1cccc(C(=O)NC(=S)N2CCN(C)CC2)c1 | . | . | 0.88 | . | 1
O=C(CCCOc1ccc(Cl)cc1Cl)N/N=C/c1cccc([N+](=O)[O-])c1 | 7 | 12 | . | . | .
Cc1ccc(Nc2nc3c(c(=O)[nH]c(=O)n3C)n2Cc2ccc(F)cc2)cc1 | . | . | -0.67 | . | .
Cc1nnsc1NC(=O)OCc1ccc(C(C)(C)C)cc1 | . | . | 0.77 | . | -0.11
CCOC(=O)N1CCN(C(=O)c2ccc3c(=O)n(Cc4ccc(OC)cc4)c(=S)[nH]c3c2)CC1 | . | . | 1 | 7 | -4.1*
Cc1cc(C(=O)CSc2nnc(Nc3ccccc3F)s2)c(C)n1CC1CCCO1 (configuration not stated) | 13 | 3 | 0.23 | 1 | -6.9*
CC(C)CC(=O)Nc1c2c(nn1-c1ccc(F)cc1)CSC2 | . | . | . | 9 | .
O=C(Nc1ccc2c(c1)OCO2)C1CCN(S(=O)(=O)Cc2ccccc2)CC1 | 11 | 1 | 0.39 | 3 | -0.0028
CC(C)C(=O)NC(Nc1cccc2cccnc12)C(Cl)(Cl)Cl (configuration not stated) | 9 | -1 | -0.84 | . | -5.1*
COc1ccc(C2C=C(c3ccccc3)Nc3nc(CCCO)nn32)cc1 (configuration not stated) | -8 | 3 | . | -7 | -1.1
CCC(C)N1C(=O)CCC1C(=O)O (configuration not stated) | 6 | -3 | -0.11 | . | -1.4
COc1cccc(-c2nnc(SCC(=O)NCc3ccc4c(c3)OCO4)n2Cc2ccco2)c1 | -13 | -1 | -0.21 | . | -4.6*
COc1ccccc1-c1nnc2sc(-c3ccc(N(C)C)cc3)nn12 | 15 | 15 | -3.4* | -1 | .
Cc1cc(N2CCCCC2)nc2ccc(NC(=O)c3ccc(Br)o3)cc12 | -21 | -5 | 0.37 | . | -4.9*
COc1ccc(CCNC(=O)CSc2nncn2N)cc1OC | -3 | 0 | 0.16 | 3 | -0.022
COc1c2c(c(C)c3c1C(=O)OC3)O[C@@]1(C)CC[C@@]3(O)C(C)(C)OC(=O)CC[C@]3(C)[C@H]1C2 | . | . | . | . | 0.29
O=C(CC(NS(=O)(=O)c1ccc(Cl)cc1)c1ccco1)N1CCc2ccccc21 (configuration not stated) | 4 | -3 | -0.62 | . | -4.3*
Cc1ccc(S(=O)(=O)C2(C(=O)N3CCN(C4CCCCC4)CC3)CC2)cc1 | . | . | 0.11 | 1 | -5.2*
Cc1cc(C)c(-n2c(C)cc(/C=C3/NC(=O)NC3=O)c2C)c(C)c1 | . | . | . | . | -6.1*
CCC(Sc1nnc(-c2ccc(C)c(Cl)c2)n1CC)C(=O)Nc1nccs1 (configuration not stated) | 56* | -4 | -0.31 | 7 | -5.7*
CCc1nc(N)c(C#N)c(-c2ccc(O)c(OC)c2)c1C | -3 | 3 | -1.2 | 8 | 0.06
O=C(c1ccc2c(c1)OCO2)N1CCN(c2ccc(Cl)cc2)CC1 | -10 | 0 | 0.07 | 5 | -1.3
COc1cc(C)c(C(C)C)cc1S(=O)(=O)n1cnc(C)c1 | 18 | 0 | . | 3 | -4.8*
SMILES | CD11b adhes inh | CD11b adhes enh | PTK2B oligo ant | E coli RNAP | Cav3 T inh
CCCOC(=O)C1=C(C)NC2=C(C(=O)CCC2)C1c1cccs1 (configuration not stated) | -2 | 0 | -2.7 | 10 | 1.4
Cc1cccc(NC(=S)NC2CC3CCCC(C2)N3Cc2cccs2)c1 (configuration not stated) | . | . | -0.46 | . | -3
COc1ccccc1OCC(=O)Nc1oc(-c2ccccc2)c(-c2ccccc2)c1C#N | 89 | -11 | -3.7* | 7 | -6.9*
CSc1nc2ccc(NS(=O)(=O)c3ccc(Cl)s3)cc2s1 | 82* | -12 | -2.5 | 9 | -5.6*
CCN(CC)c1nc(OCCNC(=O)Nc2ccccc2)nc(N(CC)CC)n1 | 27 | 0 | -2.9 | . | -10*
CCN1CCc2c(C#N)c(NCc3ccccc3)nc(N(CC)CC)c2C1 | 0 | -1 | -1.1 | 4 | -4.2*
CCn1c(CCNC(=O)c2cccs2)nnc1SCC(=O)Nc1nc(-c2ccccc2)cs1 | . | . | -3 | . | -7.5*
COc1ccc(CCN2C(=O)c3[nH]nc(-c4ccccc4O)c3C2c2cccc(Cl)c2)cc1 (configuration not stated) | 3 | -2 | -3.5* | . | -2.1
O=c1c(O)c(-c2cccs2)oc2ccc(Cl)cc12 | -13 | -4 | -1.3 | . | -4.8*
O=C(CC1(O)C(=O)N(Cc2ccc3c(c2)OCO3)c2ccccc21)c1ccccc1 (configuration not stated) | -13 | -1 | -0.77 | -6 | -3
